Laboratory results reported in the supplement of paper PMC10849652.
Targets with a hit are over-represented here; the source holds about 8,800 in all. About 0.5% of all pairs of compound and target were hits.

compound: C[C@H](C1=CC=C(C=C1)C(=O)NC2=C3C=CNC3=NC=C2)N; test: log2 fold change, soluble protein after heating vs DMSO (PISA); higher = thermal stabilisation; K562 lysate, 10 uM; active = over 0.2 and 3.5 SD of the protein, either way, in both replicates (recomputed)
Procedure, shortened: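 Quantification was by TMTpro 16plex LC-MS/MS with equalised channel sums, applied to the supernatant after 21,000xg for 90 min. Samples were crude K562 extract at 1 mg/mL protein in PBS pH 7.4 with 1 mM MgCl2, treated with 10 μM compound for 30 min, heated for 3 min across 48°C-58°C, pooled and brought to 0.5% NP-40 at 4°C. Values are log-two fold changes in thermal stability relative to solvent controls, from duplicates.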

UniProt Q9H4B7, sequence (Q9H4B7 whole entry, looked up): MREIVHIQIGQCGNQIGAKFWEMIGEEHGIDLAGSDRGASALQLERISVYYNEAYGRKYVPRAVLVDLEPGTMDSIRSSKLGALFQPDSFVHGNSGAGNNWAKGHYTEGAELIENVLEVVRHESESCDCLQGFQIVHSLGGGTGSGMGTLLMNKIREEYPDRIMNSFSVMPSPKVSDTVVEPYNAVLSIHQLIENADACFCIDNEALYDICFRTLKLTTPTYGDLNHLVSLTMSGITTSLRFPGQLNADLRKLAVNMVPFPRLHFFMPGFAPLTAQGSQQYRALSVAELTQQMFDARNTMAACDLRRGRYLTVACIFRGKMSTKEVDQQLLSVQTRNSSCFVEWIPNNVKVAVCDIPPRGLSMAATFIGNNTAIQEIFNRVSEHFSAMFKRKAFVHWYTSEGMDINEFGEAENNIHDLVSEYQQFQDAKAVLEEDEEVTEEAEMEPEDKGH
UniProt Q9UPN9, sequence (Q9UPN9 whole entry, looked up): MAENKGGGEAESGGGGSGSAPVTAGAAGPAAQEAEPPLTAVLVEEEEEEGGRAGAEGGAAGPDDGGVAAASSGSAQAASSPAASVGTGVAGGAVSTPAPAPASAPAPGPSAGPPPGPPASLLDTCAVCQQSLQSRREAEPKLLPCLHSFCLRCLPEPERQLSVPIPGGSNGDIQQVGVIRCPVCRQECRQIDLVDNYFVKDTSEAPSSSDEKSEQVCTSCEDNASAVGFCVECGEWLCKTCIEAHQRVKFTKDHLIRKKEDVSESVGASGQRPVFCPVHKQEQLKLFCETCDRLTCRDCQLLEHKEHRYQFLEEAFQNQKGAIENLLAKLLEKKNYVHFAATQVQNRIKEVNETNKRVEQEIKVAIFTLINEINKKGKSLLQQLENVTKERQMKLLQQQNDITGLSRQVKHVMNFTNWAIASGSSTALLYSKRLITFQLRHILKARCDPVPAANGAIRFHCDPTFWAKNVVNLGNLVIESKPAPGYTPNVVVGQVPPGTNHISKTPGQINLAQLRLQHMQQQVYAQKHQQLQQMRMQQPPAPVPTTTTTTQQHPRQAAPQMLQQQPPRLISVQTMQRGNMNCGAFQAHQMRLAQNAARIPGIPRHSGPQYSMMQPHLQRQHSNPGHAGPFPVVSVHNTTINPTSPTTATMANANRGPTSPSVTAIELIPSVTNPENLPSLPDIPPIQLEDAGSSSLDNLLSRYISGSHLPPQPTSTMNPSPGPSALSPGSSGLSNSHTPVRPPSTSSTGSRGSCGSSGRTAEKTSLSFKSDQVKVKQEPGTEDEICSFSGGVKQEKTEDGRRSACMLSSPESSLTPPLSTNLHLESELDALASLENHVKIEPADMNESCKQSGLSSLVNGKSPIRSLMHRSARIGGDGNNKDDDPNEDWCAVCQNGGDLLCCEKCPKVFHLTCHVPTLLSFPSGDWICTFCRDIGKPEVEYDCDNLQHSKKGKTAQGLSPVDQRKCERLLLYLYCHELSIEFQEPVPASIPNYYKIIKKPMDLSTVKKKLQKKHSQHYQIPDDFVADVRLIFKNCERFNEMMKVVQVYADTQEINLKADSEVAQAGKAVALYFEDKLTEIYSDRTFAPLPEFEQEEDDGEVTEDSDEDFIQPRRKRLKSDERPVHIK
UniProt P33981, sequence (P33981 whole entry, looked up): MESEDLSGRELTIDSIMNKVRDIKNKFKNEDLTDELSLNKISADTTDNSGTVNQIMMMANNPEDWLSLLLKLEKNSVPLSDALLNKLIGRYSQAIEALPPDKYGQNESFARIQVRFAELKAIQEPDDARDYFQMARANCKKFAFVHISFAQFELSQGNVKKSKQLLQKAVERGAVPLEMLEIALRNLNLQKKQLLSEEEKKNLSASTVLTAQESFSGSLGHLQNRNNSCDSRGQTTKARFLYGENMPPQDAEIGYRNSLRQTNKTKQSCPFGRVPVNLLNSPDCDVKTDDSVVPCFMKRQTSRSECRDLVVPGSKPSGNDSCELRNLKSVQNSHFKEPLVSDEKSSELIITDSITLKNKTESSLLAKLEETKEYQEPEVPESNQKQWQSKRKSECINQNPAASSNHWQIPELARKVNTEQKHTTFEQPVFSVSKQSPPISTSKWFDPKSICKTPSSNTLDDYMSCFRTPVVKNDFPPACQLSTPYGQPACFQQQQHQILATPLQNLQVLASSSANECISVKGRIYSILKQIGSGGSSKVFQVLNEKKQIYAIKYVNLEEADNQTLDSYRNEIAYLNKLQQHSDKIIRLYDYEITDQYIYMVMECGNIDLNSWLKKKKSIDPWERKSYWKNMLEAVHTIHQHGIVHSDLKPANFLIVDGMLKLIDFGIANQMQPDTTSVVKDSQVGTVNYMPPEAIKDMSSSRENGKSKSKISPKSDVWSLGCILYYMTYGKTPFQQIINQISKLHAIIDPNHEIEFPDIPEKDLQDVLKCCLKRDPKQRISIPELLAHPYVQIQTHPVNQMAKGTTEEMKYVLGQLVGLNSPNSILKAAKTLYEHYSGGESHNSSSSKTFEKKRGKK
UniProt Q9BSJ2, sequence (Q9BSJ2 whole entry, looked up): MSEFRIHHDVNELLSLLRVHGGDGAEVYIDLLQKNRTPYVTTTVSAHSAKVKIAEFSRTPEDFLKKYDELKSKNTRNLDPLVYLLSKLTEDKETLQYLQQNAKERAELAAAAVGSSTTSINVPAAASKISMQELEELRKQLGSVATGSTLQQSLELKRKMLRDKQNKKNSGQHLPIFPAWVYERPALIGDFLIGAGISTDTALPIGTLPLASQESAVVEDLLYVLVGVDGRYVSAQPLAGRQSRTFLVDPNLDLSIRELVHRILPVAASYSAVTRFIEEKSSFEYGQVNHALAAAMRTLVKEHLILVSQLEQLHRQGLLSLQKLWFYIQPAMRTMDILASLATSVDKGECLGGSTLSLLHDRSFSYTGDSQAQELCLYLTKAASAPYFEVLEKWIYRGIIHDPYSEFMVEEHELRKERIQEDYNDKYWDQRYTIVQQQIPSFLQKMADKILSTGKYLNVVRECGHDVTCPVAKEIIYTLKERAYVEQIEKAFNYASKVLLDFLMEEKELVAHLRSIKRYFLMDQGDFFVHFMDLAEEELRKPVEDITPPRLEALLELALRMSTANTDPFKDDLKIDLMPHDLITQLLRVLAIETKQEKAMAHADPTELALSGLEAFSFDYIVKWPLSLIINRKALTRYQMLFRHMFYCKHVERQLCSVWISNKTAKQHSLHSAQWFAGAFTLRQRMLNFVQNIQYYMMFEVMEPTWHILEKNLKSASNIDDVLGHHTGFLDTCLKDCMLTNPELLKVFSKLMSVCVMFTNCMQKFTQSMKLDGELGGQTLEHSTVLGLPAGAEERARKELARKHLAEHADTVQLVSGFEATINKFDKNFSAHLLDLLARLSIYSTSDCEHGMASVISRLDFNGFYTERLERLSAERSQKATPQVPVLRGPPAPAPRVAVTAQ
UniProt Q15813, sequence (Q15813 whole entry, looked up): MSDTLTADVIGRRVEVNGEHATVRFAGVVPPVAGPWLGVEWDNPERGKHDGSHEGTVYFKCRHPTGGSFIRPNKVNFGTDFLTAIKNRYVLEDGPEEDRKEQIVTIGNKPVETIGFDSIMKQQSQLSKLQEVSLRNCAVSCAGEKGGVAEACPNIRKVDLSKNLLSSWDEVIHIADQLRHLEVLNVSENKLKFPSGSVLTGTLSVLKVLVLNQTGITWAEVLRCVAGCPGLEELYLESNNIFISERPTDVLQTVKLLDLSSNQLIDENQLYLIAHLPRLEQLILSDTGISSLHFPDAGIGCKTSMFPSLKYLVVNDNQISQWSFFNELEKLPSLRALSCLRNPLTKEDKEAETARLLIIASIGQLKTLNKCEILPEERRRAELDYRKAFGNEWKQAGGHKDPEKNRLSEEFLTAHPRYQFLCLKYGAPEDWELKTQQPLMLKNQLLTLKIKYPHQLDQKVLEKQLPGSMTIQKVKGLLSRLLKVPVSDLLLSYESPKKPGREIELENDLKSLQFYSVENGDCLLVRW
UniProt P22314, sequence (P22314 whole entry, looked up): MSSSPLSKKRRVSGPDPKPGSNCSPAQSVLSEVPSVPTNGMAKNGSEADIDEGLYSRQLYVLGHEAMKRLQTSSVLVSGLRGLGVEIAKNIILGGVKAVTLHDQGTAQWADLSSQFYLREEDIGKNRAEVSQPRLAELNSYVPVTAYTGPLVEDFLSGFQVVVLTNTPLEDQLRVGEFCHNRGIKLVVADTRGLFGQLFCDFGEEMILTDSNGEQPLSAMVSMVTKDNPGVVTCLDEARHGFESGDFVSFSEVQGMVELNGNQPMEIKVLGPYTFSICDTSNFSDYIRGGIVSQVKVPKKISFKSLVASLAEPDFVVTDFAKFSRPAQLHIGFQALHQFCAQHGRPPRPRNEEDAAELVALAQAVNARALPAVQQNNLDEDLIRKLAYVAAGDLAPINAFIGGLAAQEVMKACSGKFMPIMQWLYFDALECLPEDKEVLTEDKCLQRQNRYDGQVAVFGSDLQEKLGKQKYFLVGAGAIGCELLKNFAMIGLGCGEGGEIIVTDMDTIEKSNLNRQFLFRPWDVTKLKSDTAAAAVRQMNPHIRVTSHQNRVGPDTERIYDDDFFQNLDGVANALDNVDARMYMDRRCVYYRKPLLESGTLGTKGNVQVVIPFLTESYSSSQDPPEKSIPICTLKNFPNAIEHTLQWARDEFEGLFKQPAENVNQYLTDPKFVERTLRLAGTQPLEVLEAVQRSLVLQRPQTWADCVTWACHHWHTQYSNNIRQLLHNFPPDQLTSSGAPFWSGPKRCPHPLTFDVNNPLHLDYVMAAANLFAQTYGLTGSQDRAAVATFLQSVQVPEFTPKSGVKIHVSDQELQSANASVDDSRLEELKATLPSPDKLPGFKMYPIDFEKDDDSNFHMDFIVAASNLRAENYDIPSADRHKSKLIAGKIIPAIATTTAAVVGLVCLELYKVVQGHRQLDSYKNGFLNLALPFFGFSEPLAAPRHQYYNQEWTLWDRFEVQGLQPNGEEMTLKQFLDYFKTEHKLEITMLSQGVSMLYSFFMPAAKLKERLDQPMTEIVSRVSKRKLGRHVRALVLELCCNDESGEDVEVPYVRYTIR

log2 fold change, active:
TPST2 (UniProt O60704) -0.671
TPM4 isoform 2 (UniProt P67936) 0.329
TSPAN13 (UniProt O95857) -0.387

log2 fold change, inactive:
TBCE (UniProt Q15813) -0.002
TNPO3 (UniProt Q9Y5L0) -0.015
TRIM33 (UniProt H0Y612) -0.093
UBR4 (UniProt Q5T4S7) -0.017
TTK (UniProt P33981) 0
TP53RK (UniProt Q96S44) 0.042
TUBGCP3 (UniProt Q96CW5) -0.012
UBR3 isoform 4 (UniProt Q6ZT12) -0.006
TRIM33 isoform 2 (UniProt Q9UPN9) -0.07
TOE1 (UniProt Q96GM8) -0.023
UBA1 (UniProt P22314) -0.012
TUBB1 (UniProt Q9H4B7) 0.093
TUBGCP2 isoform 4 (UniProt Q9BSJ2) 0.08
TMOD1 (UniProt P28289) 0.039
TRAPPC10 (UniProt P48553) -0.101
TRMT12 (UniProt Q53H54) -0.289
UBE2H (UniProt P62256) 0.174
TLE3 isoform 5 (UniProt Q04726) -0.409
TSFM (UniProt P43897) 0.012
TRMT2A (UniProt Q8IZ69) -0.002
